This is a sample that favours compounds with a hit; in the whole collection about 27% have one here.
CYP2C19 inhib – blockers of cytochrome P450 2C19 activity – biochemical, luminescence, ADME assay, primary screen; CYP2C19 Supersomes, luciferin-H EGE luminescence, 30 min; inhibition, % at 5 µM; 21% of 96,000 active; P33261;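 active = CYP2C19 inhibition above a set limit at 5 µM in the primary screen, cut at about 50% in these data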
Target sequence (P33261 whole entry, looked up): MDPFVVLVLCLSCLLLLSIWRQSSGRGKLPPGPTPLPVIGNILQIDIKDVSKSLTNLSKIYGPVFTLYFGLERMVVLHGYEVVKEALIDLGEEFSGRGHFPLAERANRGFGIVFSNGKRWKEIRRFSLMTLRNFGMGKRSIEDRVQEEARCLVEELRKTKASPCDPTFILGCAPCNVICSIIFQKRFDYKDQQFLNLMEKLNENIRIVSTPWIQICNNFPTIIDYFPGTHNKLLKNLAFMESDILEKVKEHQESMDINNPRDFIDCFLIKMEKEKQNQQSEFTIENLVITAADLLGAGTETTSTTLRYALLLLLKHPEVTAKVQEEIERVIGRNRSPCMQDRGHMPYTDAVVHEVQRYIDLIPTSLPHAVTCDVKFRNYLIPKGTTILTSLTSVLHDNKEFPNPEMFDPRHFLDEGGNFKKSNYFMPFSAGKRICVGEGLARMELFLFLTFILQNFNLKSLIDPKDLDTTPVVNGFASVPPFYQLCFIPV
CYP2C19 activ – human CYP2C19 activators, primary screen, biochemical, luminescence | AID 1025, 2008 | recombinant CYP2C19, luciferin-H EGE luminescence; stronger effect = higher value; 0 = fully inhibited enzyme, 1 = untreated enzyme | Cytochrome P450 2C19 (Homo sapiens), P33261 | 96,000 tested, under 10 active | activation factor at 5 µM;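 active = activation factor of at least 2 at 5 µM in the primary screen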
CYP2C9 act – human CYP2C9 activators, primary screen, biochemical, luminescence | activation factor at 5 µM | 1.4% of 96,000 active | Cytochrome P450 2C9 (Homo sapiens), P11712 | AID 1024, 2008 | recombinant CYP2C9, luciferin-H conversion; stronger effect = higher value; factor 1 = untreated enzyme, 0 = blocked;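 active = activation factor of 2 or more for CYP2C9 at a 5 µM dose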
Cav32 inh – Cav3.2 calcium influx blockers – cell-based, Fluo-4 calcium fluorescence, FDSS, MLSMR library, primary screen | Cav3.2-expressing cells; stronger effect = lower value | B-score at 10 µM | AID 449739, 2010 | 4% of 100,000 active | Voltage-dependent T-type calcium channel subunit alpha-1H (Homo sapiens), O95180;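 active = single-dose well whose peak fluorescence ratio is a statistical outlier from its plate by either plate-standardised score or position-corrected B-score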
CYP2C9 inhib – blockers of cytochrome P450 2C9 activity – biochemical, luminescence, ADME assay, primary screen | CYP2C9 Supersomes, luciferin-H conversion | 20% of 96,000 active | inhibition, % at 5 µM;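 active = blocking of liver enzyme CYP2C9 beyond about 50% at 5 µM, limit read from the data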
Hits are given with their value; - = inactive; . = no result given.

SMILES	CYP2C19 inhib	CYP2C19 activ	CYP2C9 act	Cav32 inh	CYP2C9 inhib
Cc1ccc(S(=O)(=O)NC(=O)NCc2ccc(Cl)cc2)cc1	-	-	-	-	-
CCOC(=O)c1c(N)sc(C(O)(C(F)(F)F)C(F)(F)F)c1-c1ccccc1	90	-	-	-	99
COc1ccccc1NC(=O)c1ccc(CN(c2cc(Cl)ccc2C)S(=O)(=O)c2ccccc2)cc1	-	-	-	-	-
Cc1ccc(NC(=S)NCCC(c2ccccc2)c2ccccc2)c(C)c1	61	-	-	-	59
CCOC(=O)c1[nH]c(C)c(C(=O)c2cc(F)ccc2F)c1C	95.0	-	-	.	93.0
COc1cccc(C(C)NC(=O)Nc2cccc(C(F)(F)F)c2)c1 (centres undefined)	67	-	-	-8.3	-
Cc1noc(C)c1CSCC(=O)OCc1nc2ccccc2c(=O)n1CC#N	-	-	-	-	65
COc1ccc(-n2c(Cc3ccccc3)nnc2SCC(=O)N2CCCc3ccccc32)cc1	.	.	.	-8.5	.
COc1ccc(NC(=O)N2CCc3ccccc32)cc1	58.1	-	-	-	-
Cc1nn(Cc2ccc(C(=O)Nc3nccs3)cc2)c(C)c1Cl	-	-	-	.	-
CCOC(=O)Cc1csc(NC(=O)CSc2ncnc3c2cnn3-c2ccccc2Cl)n1	70.1	-	-	-6.24	90.5
N#Cc1cn(CC(=O)NCc2cccnc2)c2ccccc12	79.5	-	-	-	63.2
O=C(Nc1ccc(N2CCN(C(=O)c3ccco3)CC2)cc1)c1cccc(F)c1	-	-	-	-	-
Cc1cc(C)c2c(c1)/C(=N/NS(=O)(=O)c1ccccc1)CCC2	-	-	-	-	-
Cc1cc([N+](=O)[O-])c2[nH]c(C(=O)N/N=C/c3ccccc3C(=O)O)c(-c3ccccc3)c2c1	-	-	-	.	-
Cn1cccc1Cc1nnc(SCC(=O)N2CCc3ccccc32)n1-c1ccc(F)cc1	-	-	-	-	-
CCn1c(Cc2ccccc2)nnc1SCC(=O)Nc1ccc2c(c1)OCCO2	68	-	-	-	58
CC(C)c1nc(N2CCCC2)c(C#N)c2c1CCCC2	53.8	-	-	-	54.6
CCOc1ccc(N(CC(=O)O)S(=O)(=O)c2ccc(OC)c(OC)c2)cc1	-	-	-	-	-
CCOC(=O)CSC1=C(C#N)C(c2ccc(C)s2)CC(=O)N1 (centres undefined)	72	-	-	-	96
COc1ccc(-n2c(C)cc(C(=O)NC3CCCCC3)c2C)cc1	-	-	-	-	-
O=C1CC(C(=O)N2CCOCC2)C2(CCCCC2)O1 (centres undefined)	-	-	-	-	-
O=C(Nc1ccc(-c2nnco2)cc1)c1ccccc1	83	-	-	-	77
CCCN=Cc1sc2ccc(OCC)cc2c1O	69	-	-	-	-
COc1ccc(-n2nccc2-c2nn(-c3cccc(OC)c3)c(=O)n(C)c2=O)cc1	89.2	-	-	-	61.7
SMILES	CYP2C19 inhib	CYP2C19 activ	CYP2C9 act	Cav32 inh	CYP2C9 inhib
N#Cc1nc(COc2ccccc2)oc1N1CCCC1	88	-	-	.	-
CCOC(=O)C1CCN(C(=O)Nc2ccccc2Cl)CC1	64.8	-	-	-	-
CCS(=O)(=O)N1CCC(C(=O)N2CCc3ccccc3C2)CC1	60	-	-	.	-
CN(C)/C=C(/C(=O)c1ccc(Cl)cc1Cl)S(=O)(=O)c1ccc(Cl)cc1	80	-	-	-	95
C=C(CC)C(=O)c1ccc(OCC(=O)O)c(Cl)c1Cl	.	.	.	-	.
Brc1ccc2c(c1)OCCOCCOc1cc(Br)ccc1OCCOCCOCCO2	88.1	-	-	-	84.8
CCOc1cc(/C=N\NC(=O)c2ccc(NC(=O)CC)cc2)ccc1OC(=O)c1ccccc1	-	-	-	-	-
COc1ccc(-c2cc(C3CCN(c4cc(Cl)nc(N)n4)CC3)[nH]n2)cc1	59	-	-	-	-
Cc1ccc2cc(C#N)c(NCCCNC(=O)C3CCCO3)nc2c1 (centres undefined)	-	-	-	-	-
C[c-]1[c-](C)[c-](C)[c-](C)[c-]1C.[Fe].c1cc2nccc(N3CCCC3)[c-]2c1 (centres undefined)	.	.	.	-	.
CN1CCN(C(=O)c2ccc(N(Cc3ccc(Cl)cc3)S(C)(=O)=O)cc2)CC1	-	-	-	-	-
COc1cc(CNc2ccccc2Oc2cc(=O)n(C)c(=O)n2C)cc(OC)c1OC	-	-	-	-	-
COC(=O)c1cccc(N2C(=O)C(Cl)=C(N3CCOCC3)C2=O)c1	61.0	-	-	-	-
N#Cc1c(NCCCO)nc(NCc2ccccc2)c2c1CCN(Cc1ccccc1)C2	-	-	-	-	100
COc1ccc2nc(Nc3nc(CSc4nc5ccccc5s4)cc(=O)[nH]3)nc(C)c2c1	.	.	.	-	.
CC(=O)Oc1ccc2ccccc2c1C(NC(=O)C(C)C)c1cccc([N+](=O)[O-])c1 (centres undefined)	-	-	-	-	-
CN1CCCc2cc(C=O)ccc21	.	.	.	-	.
CCOC(=O)Cc1csc(NC(=O)CSc2nnnn2-c2ccc(CC)cc2)n1	88	-	-	-5.4	77
NC(=O)NCC12CC3CC(CC(C3)C1)C2	-	-	-	-	-
N/C(Cc1cccs1)=N\OC(=O)COc1ccc(Cl)cc1Cl	-	-	-	-	-
O=C(COc1ccccc1Cl)N1CCN(c2ncccn2)CC1	92	-	-	-	-
Cc1ccc(C2CC(C(F)F)n3ncc(C(=O)Nc4cnn(Cc5ccccc5C)c4)c3N2)cc1 (centres undefined)	-	-	-	-	62
CCn1ncc(Br)c1C(=O)Nc1nccs1	-	-	-	-	-
CCCNC(=O)NC(=O)CSc1ncc(C(F)(F)F)cc1Cl	69.7	-	-	-	-
COc1ccc(O/C(=N\S(=O)(=O)c2ccccc2)c2ccccc2)cc1	-	-	-	-	-
Cc1ccc(CN2CCN(c3ncccn3)CC2)o1	68	-	-	.	-
CCC1CCCCN1S(=O)(=O)c1ccc(C(=O)Nc2nnc(-c3cccs3)o2)cc1 (centres undefined)	.	.	.	-8.51	.

From PubChem
